# Data published in PubChem BioAssay (NCI).
# About 79,000 compounds went through this panel and 15% of them were active in at least one assay; those are over-represented in the sample as a whole. Unmarked numbers belong to inactive results. No stated cut-off is given here; in the data, active means growth inhibition above about 70%; inactive means the rest.
# Experiment: NCI Yeast Anticancer Drug Screen. Data for the mlh1 rad18 strain (AID 175)
# Conditions: S. cerevisiae mlh1 rad18 strain growth inhibition; at 50.0 µM; active compounds read high
# In short: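 Vehicle-treated cultures served as the reference for growth inhibition in a yeast strain carrying DNA damage repair alterations exposed to each compound.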
row,SMILES,growth inhibition [%]
1,O=C1c2cccc([N+](=O)[O-])c2C(=O)c2cccc(Cl)c21,42.9
2,CCOC(=O)C(Cc1ccc(Cl)cc1)(Cc1ccc(Cl)cc1)C(=O)OCC,-10.7
3,Cc1cc(Cl)ccc1NC(=O)/C(=N\NC(C)(C)C)C(C#N)c1nc(-c2ccc([N+](=O)[O-])cc2)cs1 (stereo not given),-10.8
4,COC(=O)CCc1ccc(NC(=O)OC)cc1,-4.7
5,CC/C(C)=N/NC(=O)c1ccc([N+](=O)[O-])cc1,16.6
6,COc1cnnc2ccccc12,14.3
7,CC/C(C)=N/NS(C)(=O)=O,-10.9
8,CNn1c(C)n[nH]c1=O,17.1
9,O=C(NN1C(=O)C(Cl)C1c1ccccc1Cl)c1ccccc1O (stereo not given),-36
10,c1ccc2cc(N3CCOCC3)ccc2c1,2.3
11,CC(=O)OCC1C(=O)OCC1C(=O)N1Cc2cc3ccccc3nc2C1 (stereo not given),-9.85
12,Clc1ccc(C2=CSC3=NCCN23)cc1,1.25
13,C=C(C)C(C)(C)n1[nH]c(=O)n(-c2ccccc2)c1=O,0
14,CN1CCN(S(=O)(=O)C(c2ccccc2)C2(O)CCCCC2)CC1 (stereo not given),12.2
15,COc1ccc(NC(=O)C(=O)Cc2nc3ccc([N+](=O)[O-])cc3[nH]c2=O)c(OC)c1,22.6
16,COc1cc(NC(=O)CCN2CCOCC2)c2ncccc2c1,43
17,CSC(C1c2ccccc2N(C)C2=NC(=O)N(C)C(=O)C21Cl)S(=O)(=O)c1ccc(C)cc1 (stereo not given),51.3
18,COc1ccc2nc(NC(=O)C(=O)C(C#N)c3ccc(CC#N)cc3)sc2c1 (stereo not given),-5.75
19,O=C(c1cccc(Cl)c1)c1cccc2ccccc12,-10.2
20,CN=C1N[N+]2=CCCCC2S1 (stereo not given),13.3

row,SMILES,growth inhibition [%]
1,CC(=O)NC1=NC(=O)/C(=C/Cc2cccs2)N1C,-25.4
2,CC(=O)[C@H]1CC[C@H]2[C@@H]3CC[C@H]4C[C@@H](OC(c5ccccc5)(c5ccccc5)c5ccccc5)CC[C@]4(C)[C@H]3CC[C@]12C,-17.6
3,Cc1nn(C(=O)c2ccccn2)c(-c2ccccc2)c1N=Nc1ccc(S(=O)(=O)Nc2ncccn2)cc1,40.4
4,c1ccc(-c2nc3c(N4CCOCC4)ncnc3o2)cc1,2.75
5,CC(=O)Nc1cc(F)c(N=Nc2ccc([N+](=O)[O-])cc2)c(F)c1,-10.3
6,CCCCCCCCCCOc1ccc(OCCCCCCCCC)cc1,-11.9
7,O=C1OC2=C(CCCCC2)C(N2CCCCC2)C12SCCCS2 (stereo not given),-14.9
8,O=C(CSSCC(=O)Nc1ccccc1O)Nc1ccccc1O,-4.85
9,COc1ccc(/C=C2/C[N+](C)(C)C/C(=C/c3ccc(OC)cc3)C2=O)cc1,-2.25
10,Nc1nc2c(C(=O)c3ccco3)nnn2c2cccc(Cl)c12,5.85
11,Nc1cc(S(=O)(=O)O)nc(N)[n+]1[O-],2.8
12,c1cc(CCc2ccncc2)ccn1,22.4
13,CN(C)CCn1c(CO)nc2c1c(=O)n(C)c(=O)n2C,-5.6
14,CC(C)=CCC(C)C,-3.85
15,COc1ccc(/C=C\c2cc(OC)c(OC)c(OC)c2)cc1OC(=O)CC(N)C(=O)O (stereo not given),-5.8
16,Cc1ccc(S(=O)(=O)CCC(=O)c2ccc([N+](=O)[O-])cc2)cc1,16.9
17,CC1CCC(C(=O)O)CC1 (stereo not given),-14.2
18,COc1ccc(C)c2c1CCCC2,-14.5
19,O=C(N/C(=C\c1ccccc1)C1Nc2ccccc2C(=O)O1)c1ccccc1 (stereo not given),-24.7
20,Nc1cc(Br)cc2c1-c1ccc(Br)cc1C2=O,10
